Test results as given in publication PMC10668032, “Altered binding affinity of SIX1-Q177R correlates with enhanced WNT5A and WNT pathway effector expression in Wilms tumor”.
Whole data set: some 33,000 sequences, median “e-score” near -0.05, cut for the highest 2% near 0.38. The sample holds the highest values, similar sequences and a random draw of the others, so the mix is not that of the screen.

Biological target: T1, SIX1-Q177R homeodomain (human, UniProt Q15475 108-198, Q177R)
T1 sequence: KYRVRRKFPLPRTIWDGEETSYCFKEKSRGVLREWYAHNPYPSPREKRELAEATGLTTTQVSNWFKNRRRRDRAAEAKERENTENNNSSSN
Assay: universal protein binding microarray; Universal all-10-mer PBM (8x60K, AMADID 030236), 300 nM GST-tagged protein, Alexa Fluor 488 anti-GST; buffer, salt, pH and temperature not stated (as in Berger); high values mean tight binding
Details: protein: ivt; tags: N-terminal GST; dsDNA, one strand shown
Method in brief: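 GST-tagged homeodomains were made by in vitro transcription/translation and quantified by anti-GST western blot against a recombinant GST standard curve. They were applied in duplicate at 300 nM final concentration to universal 'all 10-mer' protein binding microarrays (8×60K format). Binding was quantified as 8-mer E-scores with the Universal PBM Analysis Suite.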

Sequence	binding signal
ACACTCAC	0.39 ± 0.00873 E-score
TCGTGTAA	0.434 ± 0.0291 E-score
AAACACGC	0.336 ± 0.0161 E-score
ACGCGGCG	0.229 ± 0.0107 E-score
CGTGACCC	0.211 ± 0.0247 E-score
ACGGTGTC	0.4875 ± 0.00246 E-score
GTGTGTGA	0.229 ± 0.0436 E-score
AGAACACC	0.459 ± 0.00494 E-score
AGTGTAGG	0.411 ± 0.00742 E-score
ATCCACTC	0.203 ± 0.0237 E-score
AACCGTGT	0.3792 ± 0.0033 E-score
ACTACGTG	0.21 ± 0.0113 E-score
CAAGTGTC	0.379 ± 0.0101 E-score
CCTACCCG	0.183 ± 0.0228 E-score
CTGGGGTA	0.194 ± 0.0256 E-score
ACACTGCA	0.385 ± 0.00749 E-score
ATCGTGTA	0.403 ± 0.0236 E-score
ACCCTTAA	0.175 ± 0.0783 E-score
ATTCTACA	0.181 ± 0.0191 E-score
CACCTCTG	0.2874 ± 0.00224 E-score
AAAACACT	0.301 ± 0.0568 E-score
CAACGCCG	0.164 ± 0.00575 E-score

Sequence	binding signal
AATAGGGG	0.171 ± 0.0238 E-score
AAACCCCC	0.24 ± 0.0528 E-score
AAACGTGT	0.303 ± 0.054 E-score
AGTGTGAG	0.208 ± 0.00245 E-score
ACGGAACA	0.212 ± 0.00638 E-score
ACCCTATC	0.17 ± 0.0179 E-score
ATCGACTC	0.201 ± 0.019 E-score
AGTGGATC	0.216 ± 0.0109 E-score
ACCAACAC	0.41011 ± 0.000354 E-score
ACACACGA	0.251 ± 0.0465 E-score
AACACGCG	0.36 ± 0.0195 E-score
GGGTATTA	0.161 ± 0.054 E-score
GGTATACC	0.303 ± 0.0126 E-score
CGGTGTAG	0.487 E-score
ATACCACC	0.25 ± 0.00441 E-score
CCCGACCC	0.187 ± 0.0176 E-score
GGTGTGGA	0.369 ± 0.0214 E-score
ATTAACCC	0.187 ± 0.00393 E-score
GCACCCGC	0.227 ± 0.0318 E-score
ACCTAACA	0.203 ± 0.0209 E-score
CAGACACA	0.19 ± 0.0525 E-score
CAACACTG	0.323 ± 0.00702 E-score

Sequence	binding signal
CACGACTG	0.19 ± 0.0173 E-score
GACTCCTC	0.166 ± 0.0214 E-score
CACTACCA	0.227 ± 0.00878 E-score
CTACCACA	0.154 ± 0.0418 E-score
GGGTGCCA	0.2 ± 0.0639 E-score
CTTGACAC	0.42915 ± 0.000184 E-score
ACACACAA	0.244 ± 0.0667 E-score
AGCCGGTG	0.282 ± 0.011 E-score
GCGTGTGA	0.347 ± 0.0138 E-score
GCGTGTCA	0.4332 ± 0.000573 E-score
TACACGTA	0.355 ± 0.0208 E-score
CGATACCC	0.411 ± 0.012 E-score
CTCGTGTC	0.409 ± 0.0114 E-score
ACCTTACC	0.155 ± 0.0397 E-score
AAGTAATC	0.163 ± 0.0142 E-score
CGGTGATC	0.163 ± 0.0497 E-score
AGGGGGTA	0.358 ± 0.00366 E-score
GGGCGACA	0.156 ± 0.0211 E-score
CCGGGGAA	0.18 ± 0.0043 E-score
ACTCCGGA	0.204 ± 0.0189 E-score
CGGTGTAA	0.481 ± 0.0071 E-score
CAGACACC	0.456 ± 0.0151 E-score

Sequence	binding signal
CACCCACG	0.275 ± 0.0113 E-score
ACACCAGA	0.472 ± 0.00546 E-score
CGGGCGAC	0.215 ± 0.0122 E-score
CCCACACC	0.39 ± 0.0401 E-score
CTGGTGTA	0.4837 ± 0.00053 E-score
TGACCCCA	0.279 ± 0.0177 E-score
GACCCCAC	0.2185 ± 0.00167 E-score
AGTGTCTG	0.302 ± 0.0115 E-score
GGGGTGGA	0.159 ± 0.0262 E-score
AATACCCT	0.171 ± 0.00453 E-score
CACCAAAA	0.217 ± 0.0236 E-score
ACCCCTAC	0.294 ± 0.0164 E-score
AAGGATAC	0.275 ± 0.00871 E-score
GGTCCACA	0.17 ± 0.0089 E-score
CACCATTA	0.266 ± 0.00672 E-score
ACCGGTAT	0.212 ± 0.02 E-score
ACGATGGG	0.151 ± 0.0168 E-score
CGACAACA	0.245 ± 0.0238 E-score
TCGGATAA	0.194 ± 0.0204 E-score
CACTGTGC	0.204 ± 0.00431 E-score
CCAAGCGG	0.162 ± 0.00467 E-score
